Many of the other results were omitted from the sample, so hits are more common in it than they were.
MgrA-DNA mod = S. aureus MgrA activity modulators, primary screen, biochemical, S. aureus Newman, fluorescence polarization | 84,000 tested, 0.13% active | AID 602314, 2012 | MgrA-DNA binding | inhibition, % (concentration not given with the values); in the data active = inhibition above about 30%, passing the limit was not always enough;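 also: 0% = protein plus DNA without compound and 100% = DNA alone without protein; higher means less MgrA bound to DNA so lower polarization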
* hit, by the source's call.

SMILES	MgrA-DNA mod
O=C(Nc1ccc(Cl)cc1C(=O)c1ccccc1)c1ccc(Cl)cc1Cl	2
C=CC1CN2CCC1CC2C(=O)c1ccnc2ccc(OC)cc12 (centres undefined)	2
O=C1NC(=S)N(c2ccc(Br)cc2)C(=O)/C1=C\c1ccc(-c2ccccc2C(=O)O)o1	16
CCN1C[C@]2(COC)CC[C@H](O)C34C5C[C@@H]6C(OC)C[C@@](O)(C5[C@H]6OC(C)=O)[C@@H](CC32)[C@@H]14 (some centres undefined)	1
C=CCN1C(=O)/C(=C/c2ccco2)C(=O)NC1=S	38
CC[n+]1c(-c2ccccc2)c2cc(N)ccc2c2ccc(N)cc21	58*
C/C(=C\c1ccccc1[N+](=O)[O-])[N+](=O)[O-]	3
COc1ccc(-n2c(C)cc(/C=C3/C(=O)NC(=O)N(Cc4ccco4)C3=O)c2C)cc1	7
CN1CCCCC1c1cccnc1N (centres undefined)	-1
CCOC(=O)C1=C(c2ccccc2)OC(N)=C(C(=O)OCCOC)C12C(=O)Nc1ccc(Br)cc12 (centres undefined)	2
CCOc1ccc(C=C2C(=O)NC(=S)NC2=O)cc1	25
CC(=O)O[C@@H]1CC(O[C@@H]2C(C)OC(O[C@@H]3C(C)OC(OC4CC[C@@]5(C)[C@H](CC[C@]6(C)[C@]5(C)C[C@@H](O)[C@]5(C)[C@@H](C7=CC(=O)OC7)CC[C@@]56O)C4)C[C@H]3O)C[C@H]2O)OC(C)[C@H]1OC1OC(CO)[C@@H](O)[C@@H](O)[C@@H]1O (some centres undefined)	4
CCOC(=O)C1CCN(/C=C2/C(=O)NC(=O)N(Cc3ccco3)C2=O)CC1	29*
CN1C(=O)/C(=C/c2ccc(I)o2)C(=O)NC1=S	98*
Brc1cnc(N2CCNCC2)nc1	-3

Compound activity as filed in PubChem BioAssay.
